Screens: PubChem, National Center for Advancing Translational Sciences (NCATS)
In the library only some 11% were active in any assay of this set; here they are far more common.
IMPase Li cell – membrane-permeable IMPase blocker, potentiated with lithium; Potency, µM (doses to about 59.4 µM), inactives show at the highest dose activity, negative = IMPase inhibition, usual class: inhibitors; CHO-M1 cells, IP1 TR-FRET (IP-One), carbachol + lithium; hit rate 0.35% among 210,000; AID 1457;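 further: IP1 builds up when IMPase is blocked and the TR-FRET signal falls; potency means the concentration at half of the fitted maximal effect; plate controls were basal vehicle for no effect and high inhibitor control for full effect; nearly all actives have a fitted effect of over 50% in size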
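CHO cells stably expressing M1 receptor (2000/well, cultured 16–30 h) treated 30 min at 37C with compound plus low lithium. Cytosolic IP1 by TR-FRET (665/620 ratio and 620 channel) after 10 min lysis; AC50 by Hill fit.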
PNC assembly inh – blocks assembly of the perinucleolar compartment | hit rate 3.1% among 140,000 | AID 2417 | PC3M PTB-GFP, PNC prevalence imaging, 16 h; hits give low values | activity change (PNC), negative = inhibition, % at 10 µM;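 active means readout at or below -70, meaning at least 70% loss of cells showing the perinucleolar compartment, a nuclear body marking cancer cells; inconclusive means readout between -30 and a set limit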;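 further: plate controls were DMSO wells for no effect and camptothecin positive control wells for full effect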
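Compounds are pinned in duplicate onto adhered PC3M cells stably expressing GFP-tagged PTB and incubated 16 h at 37 C. Cells are then fixed, nuclei stained with Hoechst, and PNC-positive cells counted.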
ALDH1A1 block – blocks purified human ALDH1A1 activity. P00352. Purified ALDH1A1, NADH fluorescence, propionaldehyde substrate. Potency, µM (doses to about 75.3 µM), without a hit: at the highest dose activity, negative = inhibition, usual class: inhibitors. hit rate 7.3% among 220,000. AID 1030; active means well fitted inhibition curve with a large enough effect, not every such curve was filed as active; inconclusive means small, poorly fitted or top-dose-only effect, or another doubt; inactive means no such curve, though single readings can be large or run the other way;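 further: potency means the concentration at half of the fitted maximal effect; plate controls were no enzyme wells and a reference inhibitor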
Target sequence (P00352 whole entry, looked up): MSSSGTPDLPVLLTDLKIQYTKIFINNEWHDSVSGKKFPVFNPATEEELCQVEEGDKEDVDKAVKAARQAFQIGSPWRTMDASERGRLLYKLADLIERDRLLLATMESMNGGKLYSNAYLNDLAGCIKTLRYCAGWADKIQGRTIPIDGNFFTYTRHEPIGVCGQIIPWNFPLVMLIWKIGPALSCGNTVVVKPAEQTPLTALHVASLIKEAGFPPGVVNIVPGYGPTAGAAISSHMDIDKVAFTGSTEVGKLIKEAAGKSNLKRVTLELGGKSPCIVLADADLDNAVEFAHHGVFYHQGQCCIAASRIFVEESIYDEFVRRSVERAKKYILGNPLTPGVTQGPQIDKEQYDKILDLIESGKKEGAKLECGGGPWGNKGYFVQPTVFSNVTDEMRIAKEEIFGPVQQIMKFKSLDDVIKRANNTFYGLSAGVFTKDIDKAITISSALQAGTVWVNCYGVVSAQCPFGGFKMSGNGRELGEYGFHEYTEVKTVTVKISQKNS
NPSR antag – antagonists of human neuropeptide S receptor cAMP signaling | Q6W5P4 | CHO-NPSR cells, cAMP TR-FRET, antagonist mode | Potency, µM (series often up to 38.3 µM), for the others: top-dose activity change, negative = inhibition, hits mostly inhibitors | hit rate 1% among 220,000 | AID 1461; further: potency means the concentration at half of the fitted maximal effect; nearly all actives have a fitted effect of over 50% in size
Target sequence (Q6W5P4 whole entry, looked up): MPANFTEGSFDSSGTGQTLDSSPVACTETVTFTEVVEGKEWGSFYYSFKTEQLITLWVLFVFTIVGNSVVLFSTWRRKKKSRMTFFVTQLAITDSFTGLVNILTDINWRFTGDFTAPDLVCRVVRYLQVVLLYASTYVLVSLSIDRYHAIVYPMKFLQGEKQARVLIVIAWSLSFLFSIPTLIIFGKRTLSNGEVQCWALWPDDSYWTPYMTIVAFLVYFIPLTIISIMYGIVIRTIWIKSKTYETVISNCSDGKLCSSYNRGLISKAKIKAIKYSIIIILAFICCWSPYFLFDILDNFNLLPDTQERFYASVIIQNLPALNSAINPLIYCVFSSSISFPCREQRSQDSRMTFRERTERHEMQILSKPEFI
HPGD block – HPGD (human) dehydrogenase inhibition; P15428; purified HPGD, NADH fluorescence kinetic, PGE2 substrate; Potency, µM, without a hit: at the highest dose activity change, negative = inhibition, most hits filed as inhibitors; hit rate 4.3% among 150,000; AID 894; active means well fitted inhibition curve with a large enough effect, not every such curve was filed as active; inconclusive means small, poorly fitted or top-dose-only effect, or another doubt; inactive means no such curve, though single readings can be large or run the other way; further: potency means the concentration at half of the fitted maximal effect
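20 nM HPGD preincubated 15 min at room temperature with compound in 50 mM Tris-HCl pH 8, 0.01% Tween 20. Started with 1 mM NAD+ and 30 uM prostaglandin E2; NADH fluorescence (360/450 nm) read 5 times over 30-s intervals, last minus first.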
IMPase inh – cell-permeable inhibitors of inositol monophosphatase (IMPase); AID 901; inhibition (IP1 accumulation), % at 46.1 µM; CHO-M1 cells, IP1 accumulation, HTRF TR-FRET ratio; P97697; 120,000 tested, under 10 active; active means well fitted curve in the direction sought with a large enough effect in the signal ratio, not every such curve was filed as active; inconclusive means small, poorly fitted or top-dose-only effect, or a change in a side signal; inactive means no such curve, though single readings can be large or run the other way; the % refers to the signal ratio;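 further: cells stimulated with carbachol in lithium chloride buffer; plate controls were DMSO basal wells for no effect and reference inhibitor wells for full effect; higher means more IMPase inhibition seen as more IP1 and lower FRET ratio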
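Elevated IP1 in lysates lowers TR-FRET signal (665/620 ratio and 620 channel reported). Cells were CHO-M1, given carbachol (50 uM as added) plus 50mM LiCl, pH 7.4, 30 min, 37C; compounds titrated up to 46 uM; AC50 by Hill equation.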
The depositor's hits bear a star; ? = inconclusive; / = no result given; [ ] = another dose, or the depositor's remark. Unless noted, the call rests on the fitted dose curve; in most records, active means well fitted curve in the direction sought with a large enough effect; inconclusive means small, poorly fitted or top-dose-only effect, or another doubt; inactive means no such curve, though single readings can be large; an effect the other way counts as inactive or inconclusive. Unless noted, on the % scale 0 is the no-effect control and ±100 the full control effect.

SMILES	IMPase Li cell	PNC assembly inh	ALDH1A1 block	NPSR antag	HPGD block	IMPase inh
O=C(O)Cn1c(SCc2ccccc2)nc2ccccc21	13.6%[38.3 µM]	?	7.6%	2.2%[46.1 µM]	-5.3%	-6.2
CCN(CC)S(=O)(=O)c1ccc(NS(=O)(=O)c2ccc(F)cc2)cc1	-0.8%[38.3 µM]	10.5	12.6µM*	-3.9%[46.1 µM]	-14.0%	-0.6
Cn1sc(NC(=O)c2ccc(Cl)cc2)nc1=O	2.2%[38.3 µM]	-8.3	22.4µM*	1.3%[46.1 µM]	?	-6.5
CCc1ccc(C(=O)NCc2cccs2)s1	14.0%[38.3 µM]	?	5.2%	-0.2%[46.1 µM]	17.8µM*	-3.1
Cc1ccc(N(CC(=O)Nc2cccc(C)c2)S(=O)(=O)c2cccc3nonc23)cc1	/	?	7.08µM*	?	/	4.6
O=c1c(Br)c(Br)cnn1-c1ccccc1	?	/	7.08µM*	10µM*	/	/
CCOc1ccc(-c2nc(=S)[nH][nH]2)cc1	-13.6%[38.3 µM]	5.1	25.1µM*	?	?	-3.8
O=C(c1cc2c(=O)n3ccccc3nc2s1)N1CCN(Cc2ccc3c(c2)OCO3)CC1	-2.6%	/	?	-1.7%	/	/
O=C1NC(=Nc2ccccc2)c2c1cccc2[N+](=O)[O-]	-3.5%	-22.6	10.6%	8.7%	-26.2%	-0.4
Cc1ccc2oc(=O)c3cc(C(=O)NCCCN4CCc5ccccc5C4)sc3c2c1	21.3%	37.9	?	-13.2%	-21.6%	/
O=C(COc1ccc(Cl)cc1Cl)Nn1c(=S)[nH]c2ncccc2c1=O	6.4%	?	-12.5%	-9.7%	28.2µM*	-0.8
Cc1ccc(NC(=O)CCNS(=O)(=O)c2ccc3c(c2)oc(=O)n3C)c(C)c1	-4.0%[38.3 µM]	-12.2	-7.6%	-1.2%[46.1 µM]	-1.5%	2.7
COc1cnn(-c2ccc(F)cc2)c(=O)c1Br	-27.1%	/	?	7.1%	/	/
S=c1nc(-c2ccccc2)n(Cc2ccco2)c2c1CCCC2	12.6µM*	24.8	10µM*	-5.7%[46.1 µM]	?	4.0
CN(C)C(=O)COC(=O)/C=C/c1cn(-c2ccccc2)nc1-c1cccs1	11.3%	/	?	-22.6%	/	/
Cn1cc([N+](=O)[O-])c(C(=O)Nc2ccc(C(=O)N3CCCCC3)cc2)n1	5.4%	?	-11.7%	2.7%	0.398µM*	/
O=c1cc(O)c2sc3nc(C(F)(F)F)c4c(c3c2[nH]1)CCCCC4	-11.4%	/	-1.3%	-20.2%	/	/
COc1ccc(CN2CCOCCOCCOCC2)cc1	/	/	/	-17.4%	/	/
Cc1cc(S(=O)(=O)Nc2ccc(O)c(Sc3nc4ccccc4s3)c2)ccc1Cl	/	/	/	/	/	-11.3
O=S1(=O)N=C(N2CCN(Cc3ccccc3)CC2)c2ccccc21	2.8%[38.3 µM]	24.4	17.6%	-10.5%[46.1 µM]	-7.2%	-0.1
O=C(O)Cn1c(SCc2cccc3ccccc23)nc2ccccc21	11.8%[38.3 µM]	93.8	1.7%	0.8%[46.1 µM]	25.1µM*	3.8
O=[N+]([O-])c1ccc(C(=S)N2CCCC2)cc1	0.2%	/	?	11.3%	/	/
O=C(N/N=C/c1ccc(O)cc1)c1ccc(NC(=O)c2ccccc2Br)cc1	-1.3%[38.3 µM]	-17.2	?	?	14.1µM*	?
O=C(CCN1C(=O)COc2ccccc21)N1CCN(c2ccccc2)CC1	4.2%	/	-15.2%	-10.5%	/	/
O=S(=O)(/N=S1/CC=CCN1S(=O)(=O)c1ccccc1)c1ccccc1 (stereo not given)	37.2%[38.3 µM]	?	2µM*	-5.7%[46.1 µM]	7.94µM*	1.4
SMILES	IMPase Li cell	PNC assembly inh	ALDH1A1 block	NPSR antag	HPGD block	IMPase inh
CC1C/C(=N/NC(=O)c2ccc(CSc3nc4ccccc4[nH]3)cc2)CC(C)(C)C1 (stereo not given)	2.2%	28.0	25.1µM*	-5.9%	-29.3%	/
COc1cc(CCCN2C(=S)NC[C@@H]2CCCCN)cc(OC)c1OC	-1.7%	/	-1.2%	-13.6%	/	/
CC1=NNC(=O)/C1=C\c1cn(-c2ccccc2)nc1-c1ccccc1	34.7%	/	-8.8%	12.6µM*	/	/
O=C(CSc1nnc(-c2cccs2)n1CC1CCCO1)c1cc2ccccc2o1 (stereo not given)	-8.2%[38.3 µM]	-28.5	28.2µM*	-23.0%[46.1 µM]	?	7.8
Cc1ccccc1-n1c(N)c(C(=O)Nc2ccc(F)cc2)sc1=S	7.9%	/	20µM*	8.0%	/	/
Cc1ccc(-c2nn3c(C)nnc3c3ccccc23)cc1S(=O)(=O)NCCN1CCOCC1	-9.7%[38.3 µM]	68.4	24.1%	-1.5%[46.1 µM]	-30.0%	-1.4
Cc1cccc(NC(=O)CCOc2ccccc2)c1	0.1%[38.3 µM]	9.8	3.4%	-9.9%[46.1 µM]	-14.8%	4.1
O=C(Nc1ccccc1)c1nnsc1S(=O)c1ccc(Cl)cc1 (stereo not given)	18.4%[38.3 µM]	-18.2	1.78µM*	?	7.94µM*	5.1
C[N+]1(CC(=O)NNc2c3ccccc3nc3ccccc23)CCOCC1	40.1%	/	1.2%	-38.8%	/	/
CN(C)CN1CSC(=S)N(CN(C)C)C1	-16.1%	/	3.98µM*	/	3.16µM*	/
Cc1ccc(NC(=O)c2ccc(CSc3nnc(C)s3)cc2)cc1	-2.5%[38.3 µM]	-100.0*	?	-11.3%[46.1 µM]	-13.7%	-0.5
COc1ccc(Cn2nnnc2CN2CCc3ccccc32)cc1	22.9%[38.3 µM]	5.6	?	-15.8%[46.1 µM]	-9.0%	-4.8
CCn1c(SCC(=O)Nc2ccc3c(c2)OCCO3)nnc1-c1ccccn1	-10.1%[38.3 µM]	-28.8	?	16.3%[46.1 µM]	-6.5%	0.9
COc1ccc(CCNC(=S)NC(=O)c2cccc(Cl)c2)cc1OC	/	/	/	37.8%	/	/
Cc1ccc(CNc2oc(-c3ccco3)nc2C#N)cc1	-1.1%	?	?	-15.8%[46.1 µM]	?	-4.2
O=C(CSc1nc(-c2ccccc2)ns1)N1CCOCC1	2.4%	/	12.6µM*	12.2%	/	/
COc1cccc(C(C(=O)NCC2CCCO2)N(CC2CCCO2)C(=O)CN2C(=O)c3ccccc3S2(=O)=O)c1 (stereo not given)	9.7%	/	14.1µM*	-8.6%	/	/
CC1Cc2cc(/C(O)=C3/C(=O)C(=O)N(CCCn4ccnc4)C3c3cccnc3)ccc2O1 (stereo not given)	11.2µM*	13.3	-2.4%	14.1%[46.1 µM]	-13.2%	-20.1
CCCCc1ccc(-c2nc(-c3ccncc3)no2)cc1	20.2%[38.3 µM]	30.0	6.31µM*	?	-12.2%	7.1
CCOc1ccc(OCc2ccc(C(=O)N3CCOCC3)cc2)cc1	15.9%	23.1	3.55µM*	1.4%[46.1 µM]	15.8µM*	10.5
COc1ccc(/C=N/NC(=O)c2cccc(NC(=O)c3ccc(Cl)cc3)c2)c(OC)c1	11.9%	?	?	-8.7%	-22.5%	/
